PubChem BioAssay (EPA / NIEHS)
Results filed as inconclusive are left out. Calls of active or inactive are those of the source. Rule for the calls, unless noted: active = hit-call score of the fitted dose curve at least 0.9, where 1 is the maximum; inconclusive = response in the unintended direction; inactive = score below 0.9. Peptide text beside a SMILES is read from it.

How the values were obtained:
[1] = ATG_TCF_b_cat_CIS: Attagene CIS-FACTORIAL HepG2 Assay for human T-Cell-Factor with beta-catenin (TCF/b-cat) (AID 2282965; active = hit-call score of the fitted dose curve at least 0.9, where 1 is the maximum; inactive = score below 0.9); details: HepG2 TCF/beta-catenin cis-reporter transcription, actives raise or lower the signal
How it was run: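 HepG2, transient MRTU transfection, cis-element-driven reporters (endogenous TFs). 24 h compound exposure. Readout: reporter mRNA by RT-PCR + 6-FAM primer extension, HpaI digest, capillary electrophoresis. Gain/loss fit vs DMSO baseline.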

[2] = ATG_TAL_CIS: Attagene CIS-FACTORIAL HepG2 Assay for human TAL Basal Promoter (AID 2282966; active = hit-call score of the fitted dose curve at least 0.9, where 1 is the maximum; inactive = score below 0.9;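 note: background control endpoint measuring basal TAL promoter reporter mRNA not a specific factor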); details: HepG2 Attagene cis-factorial TAL promoter reporter; actives raise or lower the signal
How it was run: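 Human hepatoma HepG2 cells, transfected with promoter-regulated reporter units, were treated 24 h. Reporter transcript levels, measured through RT-PCR and capillary electrophoresis, were fitted for gain or loss relative to DMSO.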

[3] = ATG_TGFb_CIS: Attagene CIS-FACTORIAL HepG2 Assay for human Transforming Growth Factor (TGF) (AID 2282967; active = hit-call score of the fitted dose curve at least 0.9, where 1 is the maximum; inactive = score below 0.9); details: HepG2 Attagene CIS TGFb reporter, mRNA transcription; actives raise or lower the signal
How it was run: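 Readout: fluorescently labeled reporter cDNA fragments resolved by capillary electrophoresis after RT-PCR. Transfected HepG2 cells dosed for 24 h; endogenous TF activity at TGFB1-linked cis element; gain or loss fitted relative to DMSO.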

[4] = target: Estrogen receptor (Homo sapiens) (UniProt P03372); experiment: ATG_ERa_TRANS: Attagene TRANS-FACTORIAL HepG2 Assay for human Estrogen Receptor alpha (ERa) (AID 2282970); details: HepG2 Attagene TRANS ERa GAL4 reporter, mRNA
Chain of Estrogen receptor (Homo sapiens) (P03372 whole entry, looked up, the tested form may be a part): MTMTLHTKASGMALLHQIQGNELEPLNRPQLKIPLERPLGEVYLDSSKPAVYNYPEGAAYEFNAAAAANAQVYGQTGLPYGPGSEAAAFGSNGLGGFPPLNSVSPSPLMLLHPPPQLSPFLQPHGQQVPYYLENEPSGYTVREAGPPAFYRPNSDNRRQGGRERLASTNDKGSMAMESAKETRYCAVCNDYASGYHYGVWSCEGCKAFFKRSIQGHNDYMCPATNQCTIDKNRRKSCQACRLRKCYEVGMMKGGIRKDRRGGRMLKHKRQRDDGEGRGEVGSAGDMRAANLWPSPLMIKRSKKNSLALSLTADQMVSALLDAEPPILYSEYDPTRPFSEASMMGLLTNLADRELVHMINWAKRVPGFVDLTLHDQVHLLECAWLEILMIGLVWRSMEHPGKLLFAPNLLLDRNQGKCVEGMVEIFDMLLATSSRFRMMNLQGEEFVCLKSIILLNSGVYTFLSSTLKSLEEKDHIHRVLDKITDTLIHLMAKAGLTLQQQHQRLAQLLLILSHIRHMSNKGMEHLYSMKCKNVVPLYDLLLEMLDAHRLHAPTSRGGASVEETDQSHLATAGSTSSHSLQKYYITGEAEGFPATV
How it was run: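 Signal derives from fluorescence of labelled reporter PCR fragments separated by capillary electrophoresis. HepG2 cells transiently carrying multiple GAL4-UAS reporter units were treated 24 hours, and induction above DMSO baseline was fitted as activity.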

[5] = target: X-box-binding protein 1 (Homo sapiens) (UniProt P17861); experiment: ATG_Xbp1_CIS: Attagene CIS-FACTORIAL HepG2 Assay for human X-box Binding Protein 1 (XBP1) (AID 2282972; active = hit-call score of the fitted dose curve at least 0.9, where 1 is the maximum; inactive = score below 0.9); details: HepG2 XBP1 cis-element reporter, Attagene multiplex; actives raise or lower the signal
Chain of X-box-binding protein 1 (Homo sapiens) (P17861 whole entry, looked up): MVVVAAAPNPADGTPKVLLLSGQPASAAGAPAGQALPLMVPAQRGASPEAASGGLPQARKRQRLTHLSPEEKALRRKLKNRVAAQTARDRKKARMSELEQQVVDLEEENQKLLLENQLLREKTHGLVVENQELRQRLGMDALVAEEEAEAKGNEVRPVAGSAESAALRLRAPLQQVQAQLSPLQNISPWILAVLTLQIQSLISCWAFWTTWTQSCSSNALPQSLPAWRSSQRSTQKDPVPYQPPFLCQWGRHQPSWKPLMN
How it was run: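 Multiplexed cis-reporter readout in transfected HepG2 liver cells. Exposure lasted 24 hours. Activity in either direction was fitted against DMSO as negative control and baseline.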

[6] = target: Glucocorticoid receptor (Homo sapiens) (UniProt P04150); experiment: ATG_GR_TRANS: Attagene TRANS-FACTORIAL HepG2 Assay for human Glucocorticoid Receptor (GR) (AID 2282978); details: HepG2 Attagene TRANS GR reporter, mRNA transcription;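 note: activators score as hits since higher reporter transcript over DMSO is fitted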
Chain of Glucocorticoid receptor (Homo sapiens) (P04150 whole entry, looked up, the tested form may be a part): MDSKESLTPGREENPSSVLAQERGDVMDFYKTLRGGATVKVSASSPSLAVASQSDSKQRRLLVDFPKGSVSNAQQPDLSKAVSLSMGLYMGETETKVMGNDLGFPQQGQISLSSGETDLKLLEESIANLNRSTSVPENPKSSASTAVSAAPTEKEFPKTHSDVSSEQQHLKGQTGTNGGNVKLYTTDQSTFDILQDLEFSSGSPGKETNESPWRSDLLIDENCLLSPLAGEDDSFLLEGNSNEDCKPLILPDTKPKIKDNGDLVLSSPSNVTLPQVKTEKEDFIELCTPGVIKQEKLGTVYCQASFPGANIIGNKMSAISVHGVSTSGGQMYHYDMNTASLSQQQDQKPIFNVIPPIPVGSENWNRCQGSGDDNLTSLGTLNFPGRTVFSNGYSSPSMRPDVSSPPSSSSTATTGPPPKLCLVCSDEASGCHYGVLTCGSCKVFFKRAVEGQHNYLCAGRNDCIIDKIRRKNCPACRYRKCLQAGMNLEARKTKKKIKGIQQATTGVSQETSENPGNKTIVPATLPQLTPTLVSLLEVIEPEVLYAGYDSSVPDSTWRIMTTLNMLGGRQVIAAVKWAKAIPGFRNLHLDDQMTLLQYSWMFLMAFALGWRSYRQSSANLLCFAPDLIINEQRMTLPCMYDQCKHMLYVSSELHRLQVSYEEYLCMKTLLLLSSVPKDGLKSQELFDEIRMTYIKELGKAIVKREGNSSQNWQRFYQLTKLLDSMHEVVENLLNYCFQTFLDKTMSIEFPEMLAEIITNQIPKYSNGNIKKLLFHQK
How it was run: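 HepG2 cells transiently transfected with multiplexed reporter units in which chimeric NR-GAL4 proteins drive GAL4-UAS reporters; 24 h compound exposure. Reporter mRNA measured by RT-PCR, 6-FAM labelling, HpaI digestion and capillary electrophoresis; gain-of-signal fitted versus DMSO.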

[7] = target: Oxysterols receptor LXR-alpha (Homo sapiens) (UniProt Q13133); experiment: ATG_LXRa_TRANS: Attagene TRANS-FACTORIAL HepG2 Assay for human Liver X Receptor alpha (LXRa) (AID 2282980); details: HepG2 Attagene TRANS reporter, LXRa transactivation
Chain of Oxysterols receptor LXR-alpha (Homo sapiens) (Q13133 whole entry, looked up, the tested form may be a part): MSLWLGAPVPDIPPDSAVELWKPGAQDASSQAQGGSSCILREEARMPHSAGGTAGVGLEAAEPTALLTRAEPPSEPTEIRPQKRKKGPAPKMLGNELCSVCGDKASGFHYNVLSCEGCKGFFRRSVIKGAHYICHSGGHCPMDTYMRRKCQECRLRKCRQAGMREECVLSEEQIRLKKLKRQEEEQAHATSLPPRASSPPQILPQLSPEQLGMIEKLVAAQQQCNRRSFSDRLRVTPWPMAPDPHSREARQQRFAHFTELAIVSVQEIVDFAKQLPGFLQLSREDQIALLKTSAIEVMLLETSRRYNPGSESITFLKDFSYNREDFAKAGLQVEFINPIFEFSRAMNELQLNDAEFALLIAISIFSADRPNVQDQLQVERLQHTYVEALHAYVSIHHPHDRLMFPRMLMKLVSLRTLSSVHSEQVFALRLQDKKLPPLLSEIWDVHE
How it was run: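 In this multiplexed TRANS system, compounds act on HepG2 cells carrying GAL4-UAS reporter units and a receptor-GAL4 fusion for 24 h. Induced reporter RNA is amplified, fluorescently labelled and sized by capillary electrophoresis, with DMSO as baseline.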

[8] = target: Oxysterols receptor LXR-beta (Homo sapiens) (UniProt P55055); experiment: ATG_LXRb_TRANS: Attagene TRANS-FACTORIAL HepG2 Assay for human Liver X Receptor beta (LXRb) (AID 2282981); details: HepG2 Attagene TRANS GAL4-LXRb reporter, mRNA
Chain of Oxysterols receptor LXR-beta (Homo sapiens) (P55055 whole entry, looked up, the tested form may be a part): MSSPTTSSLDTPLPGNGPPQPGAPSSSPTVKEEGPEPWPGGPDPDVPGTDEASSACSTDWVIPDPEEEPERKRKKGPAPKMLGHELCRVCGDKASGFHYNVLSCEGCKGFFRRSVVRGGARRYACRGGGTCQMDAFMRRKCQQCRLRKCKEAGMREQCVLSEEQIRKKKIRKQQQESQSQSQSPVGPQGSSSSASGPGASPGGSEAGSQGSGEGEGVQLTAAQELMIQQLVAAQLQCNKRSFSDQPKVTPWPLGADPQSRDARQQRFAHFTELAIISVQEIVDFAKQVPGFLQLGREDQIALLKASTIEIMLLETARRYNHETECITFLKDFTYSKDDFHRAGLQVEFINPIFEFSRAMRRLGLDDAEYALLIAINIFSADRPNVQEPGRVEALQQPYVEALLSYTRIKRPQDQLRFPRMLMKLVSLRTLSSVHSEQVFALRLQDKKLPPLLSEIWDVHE
How it was run: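 Multiplexed reporter assay, HepG2, 24 h dosing. Fluorescence of labelled RT-PCR products after capillary electrophoresis gives transcript level; positive fitting direction relative to DMSO.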

[9] = ATG_M_06_TRANS: Attagene TRANS-FACTORIAL HepG2 Assay for M06 Transcription Factor (Internal Marker) (AID 2282983); details: HepG2 Attagene TRANS M06 internal marker reporter
How it was run: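 Multi-reporter-transfected HepG2, 24 h treatment; reporter transcripts quantified via RT-PCR, primer-extension labelling and CE. DMSO-normalized gain-of-signal fit.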

[10] = ATG_M_32_TRANS: Attagene TRANS-FACTORIAL HepG2 Assay for M32 Transcription Factor (Internal Marker) (AID 2282984); details: HepG2 Attagene TRANS M32 internal marker reporter
How it was run: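 Internal-marker readout from a multiplexed transcription reporter panel. HepG2 cells were transfected with GAL4-UAS reporter units, treated 24 hours, and reporter transcript levels determined by fluorescence after RT-PCR and capillary separation.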

[11] = target: Transcriptional activator Myb (Homo sapiens) (UniProt P10242); experiment: ATG_Myb_CIS: Attagene CIS-FACTORIAL HepG2 Assay for human Myeloblastosis (Myb) Proto-Oncogene Transcription Factor (AID 2282986; active = hit-call score of the fitted dose curve at least 0.9, where 1 is the maximum; inactive = score below 0.9); details: HepG2 Attagene CIS-FACTORIAL Myb reporter transcription; actives raise or lower the signal
Chain of Transcriptional activator Myb (Homo sapiens) (P10242 whole entry, looked up): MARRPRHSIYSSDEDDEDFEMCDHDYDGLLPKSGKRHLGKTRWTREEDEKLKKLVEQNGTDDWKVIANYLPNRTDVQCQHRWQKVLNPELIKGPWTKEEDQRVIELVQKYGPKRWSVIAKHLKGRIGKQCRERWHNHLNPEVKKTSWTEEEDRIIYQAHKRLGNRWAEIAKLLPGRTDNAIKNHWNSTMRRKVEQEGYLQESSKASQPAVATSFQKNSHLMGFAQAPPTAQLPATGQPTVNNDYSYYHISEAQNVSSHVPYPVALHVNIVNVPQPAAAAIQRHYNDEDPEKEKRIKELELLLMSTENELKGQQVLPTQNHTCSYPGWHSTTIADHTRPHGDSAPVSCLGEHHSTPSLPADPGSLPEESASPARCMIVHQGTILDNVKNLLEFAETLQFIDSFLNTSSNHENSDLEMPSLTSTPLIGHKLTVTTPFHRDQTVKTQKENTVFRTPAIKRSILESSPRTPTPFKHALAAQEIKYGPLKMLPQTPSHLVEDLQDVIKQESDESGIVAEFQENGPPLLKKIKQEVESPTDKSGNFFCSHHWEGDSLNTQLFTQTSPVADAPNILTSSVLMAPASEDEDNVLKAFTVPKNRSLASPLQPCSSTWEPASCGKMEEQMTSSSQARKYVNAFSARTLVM
How it was run: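 HepG2 cells were transiently transfected with cis-regulated multiple reporter transcription units reflecting endogenous Myb activity, then exposed to compound for 24 hours. Reporter mRNA was measured by RT-PCR with capillary electrophoresis; bidirectional fitting versus DMSO baseline.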

[12] = target: Hepatocyte nuclear factor 4-alpha (Homo sapiens) (UniProt P41235); experiment: ATG_HNF4a_TRANS: Attagene TRANS-FACTORIAL HepG2 Assay for human Hepatocyte Nuclear Factor 4 alpha (HNF4a) (AID 2282982); details: HepG2 HNF4a transactivation reporter, mRNA readout
Chain of Hepatocyte nuclear factor 4-alpha (Homo sapiens) (P41235 whole entry, looked up, the tested form may be a part): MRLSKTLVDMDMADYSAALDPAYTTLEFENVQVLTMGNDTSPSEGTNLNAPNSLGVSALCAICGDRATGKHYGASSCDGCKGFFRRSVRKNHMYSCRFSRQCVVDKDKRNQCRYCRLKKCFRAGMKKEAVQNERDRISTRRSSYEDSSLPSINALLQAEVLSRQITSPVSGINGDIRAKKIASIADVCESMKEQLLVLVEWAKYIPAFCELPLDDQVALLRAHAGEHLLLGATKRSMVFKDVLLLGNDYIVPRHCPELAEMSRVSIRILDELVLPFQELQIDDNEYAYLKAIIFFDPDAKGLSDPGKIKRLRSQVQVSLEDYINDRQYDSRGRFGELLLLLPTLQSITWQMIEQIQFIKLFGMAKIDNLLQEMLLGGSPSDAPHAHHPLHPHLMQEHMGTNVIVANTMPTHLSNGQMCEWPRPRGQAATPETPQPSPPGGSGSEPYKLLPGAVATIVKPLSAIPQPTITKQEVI
How it was run: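 Endpoint reflects transcriptional activation of a GAL4-UAS reporter by an HNF4a-GAL4 chimera in transfected HepG2 cells, 24 h post-dosing. Fluorescence from RT-PCR products separated by capillary electrophoresis; DMSO baseline.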

[13] = target: Nuclear receptor subfamily 4 group A member 2 (Homo sapiens) (UniProt P43354); experiment: ATG_NURR1_TRANS: Attagene TRANS-FACTORIAL HepG2 Assay for human Nuclear Receptor Related Protein 1 (NURR1) (AID 2282985); details: HepG2 Attagene TRANS reporter, mRNA readout
Chain of Nuclear receptor subfamily 4 group A member 2 (Homo sapiens) (P43354 whole entry, looked up): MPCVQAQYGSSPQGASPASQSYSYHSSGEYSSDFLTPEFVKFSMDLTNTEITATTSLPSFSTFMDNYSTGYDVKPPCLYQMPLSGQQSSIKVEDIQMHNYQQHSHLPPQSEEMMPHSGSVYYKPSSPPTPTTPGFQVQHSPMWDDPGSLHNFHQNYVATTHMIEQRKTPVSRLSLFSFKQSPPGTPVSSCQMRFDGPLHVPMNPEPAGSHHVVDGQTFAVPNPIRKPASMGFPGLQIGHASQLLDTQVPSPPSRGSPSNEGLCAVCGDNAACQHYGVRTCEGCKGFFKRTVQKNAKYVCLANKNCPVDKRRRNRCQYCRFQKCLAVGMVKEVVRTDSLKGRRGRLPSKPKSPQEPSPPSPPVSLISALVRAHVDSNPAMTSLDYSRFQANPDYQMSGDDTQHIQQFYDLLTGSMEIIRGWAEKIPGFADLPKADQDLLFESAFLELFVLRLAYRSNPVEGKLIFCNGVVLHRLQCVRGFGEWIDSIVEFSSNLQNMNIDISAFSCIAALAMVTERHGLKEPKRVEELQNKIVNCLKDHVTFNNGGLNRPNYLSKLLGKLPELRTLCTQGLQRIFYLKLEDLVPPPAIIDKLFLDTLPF
How it was run: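 Endpoint: reporter mRNA increase relative to DMSO. HepG2 cells transfected with reporter units, treated 24 h; RNA processed by RT-PCR, labelling, HpaI digestion and capillary electrophoresis.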

[14] = ATG_M_19_TRANS: Attagene TRANS-FACTORIAL HepG2 Assay for M19 Transcription Factor (Internal Marker) (AID 2282974); details: HepG2 Attagene TRANS-FACTORIAL M19 internal marker reporter
How it was run: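 HepG2 cells transiently transfected with multiple GAL4-UAS reporter transcription units were exposed to chemicals for 24 h. Reporter mRNA was read by RT-PCR, 6-FAM primer extension, HpaI digestion and capillary electrophoresis; gain of signal fitted relative to DMSO.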

[15] = target: Bile acid receptor (Homo sapiens) (UniProt Q96RI1); experiment: ATG_FXR_TRANS: Attagene TRANS-FACTORIAL HepG2 Assay for Farnesoid X Receptor (FXR) (AID 2282979); details: HepG2 Attagene TRANS FXR-GAL4 reporter transcription;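 note: hits raise reporter mRNA above DMSO so AC50 marks FXR activation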
Chain of Bile acid receptor (Homo sapiens) (Q96RI1 whole entry, looked up, the tested form may be a part): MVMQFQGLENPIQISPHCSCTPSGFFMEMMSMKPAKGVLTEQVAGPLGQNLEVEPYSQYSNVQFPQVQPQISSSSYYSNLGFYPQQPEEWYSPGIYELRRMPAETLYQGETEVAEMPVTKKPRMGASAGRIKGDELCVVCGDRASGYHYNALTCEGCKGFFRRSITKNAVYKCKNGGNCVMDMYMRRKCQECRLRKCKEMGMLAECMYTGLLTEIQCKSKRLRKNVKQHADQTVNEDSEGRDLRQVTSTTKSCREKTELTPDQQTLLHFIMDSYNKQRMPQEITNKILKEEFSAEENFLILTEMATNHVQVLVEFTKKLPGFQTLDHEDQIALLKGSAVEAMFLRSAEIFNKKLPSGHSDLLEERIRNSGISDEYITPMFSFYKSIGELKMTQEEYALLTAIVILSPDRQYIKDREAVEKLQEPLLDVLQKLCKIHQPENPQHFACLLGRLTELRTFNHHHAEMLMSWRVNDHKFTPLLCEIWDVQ
How it was run: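 After 24 h chemical treatment of transfected HepG2 cells, GAL4-UAS reporter transcripts driven by an exogenous FXR-GAL4 fusion were measured by RT-PCR and capillary electrophoresis. Increases over DMSO were fitted.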

[16] = ATG_GAL4_TRANS: Attagene TRANS-FACTORIAL HepG2 Assay for GAL4 (Internal Marker) (AID 2282976); details: HepG2 Attagene TRANS GAL4 internal marker reporter
How it was run: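 Liver HepG2 line bearing multiplexed GAL4-UAS reporter constructs; 24 h chemical treatment. Transcripts were quantified as fluorescent fragments on capillary electrophoresis after RT-PCR and HpaI cut, with activity fitted upward from DMSO.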

| Structure (SMILES) | outcome [1] | outcome [2] | outcome [3] | outcome [4] | outcome [5] | outcome [6] | outcome [7] | outcome [8] | outcome [9] | outcome [10] | outcome [11] | outcome [12] | outcome [13] | AC50 [4] | outcome [14] | outcome [15] | AC50 [15] | AC50 [1] | AC50 [13] | outcome [16] |
| --- | --- | --- | --- | --- | --- | --- | --- | --- | --- | --- | --- | --- | --- | --- | --- | --- | --- | --- | --- | --- |
| COC(=O)[C@H](Cc1ccccc1)NC(=O)[C@@H](N)CC(=O)O (H-Asp-Phe-OMe) | inactive | inactive | inactive | inactive | inactive | inactive | inactive | inactive | inactive | inactive | inactive | – | – | – | – | – | – | – | – | – |
| O=C(O)CCCC(=O)O | inactive | inactive | inactive | inactive | inactive | inactive | – | inactive | inactive | – | inactive | inactive | inactive | – | – | – | – | – | – | – |
| CN(C)Cc1cc(CN(C)C)c(O)c(CN(C)C)c1 | inactive | inactive | inactive | inactive | inactive | – | – | – | inactive | – | inactive | inactive | inactive | – | – | – | – | – | – | – |
| CC1(C)CCC[C@]2(C)[C@H]3CC(=O)O[C@]3(C)CC[C@@H]12 | inactive | inactive | inactive | – | inactive | inactive | inactive | inactive | – | inactive | inactive | – | – | 2.7 µM (active) | inactive | inactive | – | – | – | – |
| CC(c1cc(C(C)(C)C)cc(C(C)(C)C)c1O)c1cc(C(C)(C)C)cc(C(C)(C)C)c1O | inactive | inactive | inactive | – | inactive | – | – | – | inactive | – | inactive | – | inactive | – | – | – | 3.42 µM (active) | – | – | – |
| O=C(OCc1ccccc1)c1ccc(O)cc1 | – | inactive | inactive | – | – | inactive | inactive | inactive | inactive | – | inactive | – | – | 26.7 µM (active) | inactive | inactive | – | 124 µM (active) | 158 µM (active) | – |
| Cc1cc(C)c(C=O)c(C)c1 | inactive | inactive | inactive | inactive | inactive | – | – | inactive | – | – | inactive | inactive | – | – | inactive | – | – | – | – | inactive |
| Cc1ccc(C)c(OCCCC(C)(C)C(=O)O)c1 | inactive | inactive | inactive | – | inactive | – | inactive | inactive | inactive | – | inactive | inactive | – | 20.2 µM (active) | – | – | – | – | – | inactive |
| Clc1cccnc1 | inactive | inactive | inactive | – | inactive | – | inactive | inactive | inactive | inactive | inactive | inactive | – | – | inactive | inactive | – | – | – | inactive |
| O=C(Oc1ccccc1)c1ccccc1C(=O)Oc1ccccc1 | – | inactive | inactive | inactive | inactive | inactive | – | – | – | inactive | inactive | inactive | – | – | inactive | – | – | 51.4 µM (active) | – | inactive |
| CO[Si](CCCS)(OC)OC | inactive | inactive | inactive | inactive | inactive | inactive | – | – | – | inactive | inactive | inactive | inactive | – | inactive | – | – | – | – | inactive |
| CC(=O)/C=C/C1C(C)=CCCC1(C)C (centres undefined) | inactive | inactive | inactive | – | inactive | – | – | – | – | inactive | – | – | – | 24.2 µM (active) | inactive | inactive | – | – | – | – |
| CCCCCCCCCC(C)=O | inactive | inactive | inactive | inactive | inactive | inactive | inactive | inactive | – | inactive | inactive | – | inactive | – | inactive | – | – | – | – | inactive |
| COC(=O)c1ccccc1C | inactive | inactive | inactive | – | inactive | – | – | – | – | – | inactive | inactive | inactive | – | inactive | – | – | – | – | – |
| CC1=CCC(C(C)C)C=C1 (centres undefined) | inactive | inactive | inactive | inactive | inactive | – | inactive | inactive | inactive | inactive | inactive | inactive | inactive | – | – | – | – | – | – | – |
| CCCCNS(=O)(=O)c1ccc(C)cc1 | inactive | inactive | inactive | inactive | inactive | – | inactive | inactive | inactive | – | inactive | – | inactive | – | inactive | – | – | – | – | – |
| COCC(=O)O | inactive | inactive | inactive | inactive | inactive | inactive | – | – | – | inactive | inactive | inactive | – | – | inactive | – | – | – | – | – |
| C=C(C)[C@@H]1CC=C(C)CC1 | inactive | inactive | inactive | – | inactive | – | – | inactive | inactive | – | inactive | – | inactive | – | inactive | – | – | – | – | – |
| CC(C)[N+](C)(CCOC(=O)C1c2ccccc2Oc2ccccc21)C(C)C | inactive | inactive | inactive | inactive | inactive | inactive | – | inactive | – | – | inactive | – | – | – | inactive | inactive | – | – | – | inactive |
| Nc1ccc(C(=O)OCCCOC(=O)c2ccc(N)cc2)cc1 | inactive | inactive | inactive | inactive | inactive | inactive | – | – | – | inactive | inactive | inactive | – | – | inactive | inactive | – | – | – | inactive |
